Compound activity: PubChem BioAssay, National Center for Advancing Translational Sciences (NCATS)
Rows were chosen to be rich in hits. Some 7.6% of all compounds tested hit in one or more screens of this group.
TSHR agonist – TSH receptor (human) agonism; Potency, µM (top dose mostly 57.1 µM), for inactives: top-dose activation, most hits filed as activators; HEK293-CNG-TSHR cells (CNG channel as cAMP sensor), membrane potential dye, cAMP; P16473; actives 0.48% (n = 73,000); active = well fitted activation curve with a large enough effect in the main read-out, with a control signal flat, not every such curve was filed as active; inconclusive = small, poorly fitted or top-dose-only effect, or a change in a side signal; inactive = no such curve, though single readings can be large or run the other way; % of control where 0% means no effect;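 note: the control signal comes from parental cells without the receptor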
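HEK 293 cells stably expressing TSHR and a modified CNG channel, with CNG-only parental cells as counterscreen, were preloaded 60 min at room temperature with membrane potential dye containing 100 uM RO 20-1724. Compound exposure was 30 min, and depolarization was read as fluorescence at 590 nm.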
Tau filament bind – binders of human tau filaments. recombinant tau filaments, thioflavin S fluorescence, 15 h; filaments grown with octadecylsulfate alongside compound. AID 596. actives 2% (n = 71,000). Potency, µM (series often up to 57.1 µM), for the others: top-dose activity change, negative = inhibition;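 note: % is set by controls: 0 for no effect and ±100 for the full control effect; actives lower thioflavin S fluorescence by blocking filaments or displacing dye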
Target sequence (P10636 whole entry, looked up): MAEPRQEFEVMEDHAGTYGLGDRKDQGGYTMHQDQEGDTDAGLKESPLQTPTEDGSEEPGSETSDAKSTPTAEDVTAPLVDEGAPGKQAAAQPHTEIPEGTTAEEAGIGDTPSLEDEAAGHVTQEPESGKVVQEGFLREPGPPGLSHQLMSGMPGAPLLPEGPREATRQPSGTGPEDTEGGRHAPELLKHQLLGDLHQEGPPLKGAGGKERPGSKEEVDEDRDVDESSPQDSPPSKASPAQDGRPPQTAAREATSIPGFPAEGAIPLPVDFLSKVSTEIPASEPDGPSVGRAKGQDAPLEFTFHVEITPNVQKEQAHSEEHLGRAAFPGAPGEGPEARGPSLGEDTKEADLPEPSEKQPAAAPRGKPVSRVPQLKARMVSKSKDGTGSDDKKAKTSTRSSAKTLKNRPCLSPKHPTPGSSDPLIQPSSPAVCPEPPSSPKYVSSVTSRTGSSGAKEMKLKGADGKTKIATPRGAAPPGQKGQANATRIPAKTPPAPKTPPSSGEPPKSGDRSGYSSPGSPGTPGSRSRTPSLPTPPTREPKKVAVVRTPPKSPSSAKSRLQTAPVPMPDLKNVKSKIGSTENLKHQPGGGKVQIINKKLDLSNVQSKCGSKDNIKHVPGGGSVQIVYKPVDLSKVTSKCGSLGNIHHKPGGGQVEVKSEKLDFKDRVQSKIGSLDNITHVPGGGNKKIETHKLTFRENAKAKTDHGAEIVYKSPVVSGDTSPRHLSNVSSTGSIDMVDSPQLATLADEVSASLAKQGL
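His-tagged recombinant human tau (exons 2, 3 and 10 included), 1 uM, was induced to fibrillize by 30 uM sodium octadecylsulfate with compound present. After 15 h at 37 C, thioflavine S fluorescence (ex 450, em 510 nm) was read.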
ERK AVP inh – blocks ERK signaling stimulated by vasopressin | Potency, µM (doses to about 57.5 µM), without a hit: at the highest dose activity, negative = inhibition, actives largely listed as inhibitors | AID 995 | HEK293-V1b, vasopressin-stimulated pERK AlphaScreen | actives 0.99% (n = 72,000); note: % is set by controls: 0 for no effect and ±100 for the full control effect; nearly all actives have a fitted effect of over 55% in size
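Phosphorylated ERK1/2 detected via AlphaScreen bead proximity in lysates of V1b-expressing HEK293 cells given 25 nM vasopressin for 5 min after 30 min compound exposure (37 °C). AC50 from Hill equation; basal DMSO 0%, vasopressin 100%.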
HEK293 cAMP ctrl – counter-screen for TSHR agonists: cAMP increase in parental HEK293; parental HEK293 CNG cAMP sensor, membrane potential fluorescence; Potency, µM (titrated, usually from 57.1 µM), without a hit: at the highest dose activation, hits mostly activators; actives 2.5% (n = 73,000); AID 938; note: % of control where 0% means no effect; nearly all actives have a fitted effect of over 55% in size
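Parental HEK 293 cells stably expressing a modified CNG channel (no TSHR) report cAMP rise as membrane depolarization. Membrane potential dye with 100 uM RO 20-1724 was loaded for 60 min at room temperature, then compound added for 30 min; fluorescence read at 590 nm.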
CRE-bla Fsk – CRE-bla signaling modulation under forskolin stimulation; CHO CRE-bla reporter (cAMP response element driving beta-lactamase), forskolin EC10, beta-lactamase ratio; Potency, µM (highest dose often 38.2 µM), for inactives: at the top dose activity change, negative = inhibition, usual class: activators; actives 2.5% (n = 71,000); AID 662; active = well fitted activation curve with a large enough effect in the signal ratio, with a control signal flat, not every such curve was filed as active; inconclusive = small, poorly fitted or top-dose-only effect, or effect the other way, or a change in a side signal; the % refers to the signal ratio; note: % of control where 0% means no effect
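Beta-lactamase reporter under a cAMP responsive element in CHO cells; compounds tested in titration series against EC10 NKH 477, 3 h at 37 °C. Read-out: CCF4 FRET ratio 460nm/530nm (excitation 405nm) giving %Activity, fitted to AC50.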
* = called active by the depositor; [ ] = another dose, or the depositor's remark. Unless noted, calls come from the whole dose curve; as a rule, active = well fitted curve in the direction sought with a large enough effect; inconclusive = small, poorly fitted or top-dose-only effect, or another doubt; inactive = no such curve, though single readings can be large; an effect the other way counts as inactive or inconclusive. Potency is the fitted concentration of half-maximal effect.

CSc1nnc2c3cc(C)ccc3n(Cc3ccccc3)c2n1 was read as TSHR agonist inconclusive, Tau filament bind 1%, ERK AVP inh -5%, HEK293 cAMP ctrl 16µM* and CRE-bla Fsk 2µM*.
CCCn1c(C)nc2c(N3CCOCC3)nc(C)nc21 was read as TSHR agonist 2%, Tau filament bind -7%, ERK AVP inh -19%, HEK293 cAMP ctrl 10% and CRE-bla Fsk 10µM*.
For Oc1ccccc1C(=S)N1CCCCC1 the results were TSHR agonist -9%, Tau filament bind -4%, ERK AVP inh -2%, HEK293 cAMP ctrl -3% and CRE-bla Fsk 4%.
NC1=NC(S)C2N=CN=C2N1 (stereo not given) was read as TSHR agonist 3%, Tau filament bind -11%, ERK AVP inh 4%, HEK293 cAMP ctrl 5% and CRE-bla Fsk -2%.
CCOc1ccc(OCC)c(NS(=O)(=O)c2cccc3nsnc23)c1 was read as Tau filament bind 25µM*, ERK AVP inh 1%, HEK293 cAMP ctrl 15% and CRE-bla Fsk 12%.
For Cc1cc(NC2CCCCC2)nc(N2CCOCC2)n1 the results were TSHR agonist 17% and HEK293 cAMP ctrl 4%.
Screening Cc1ccc(NC(=O)CN2CC(C)SC2=NC2CCCCC2)cc1 (stereo not given) returned TSHR agonist -6%, Tau filament bind 13µM*, ERK AVP inh -13%, HEK293 cAMP ctrl 15% and CRE-bla Fsk -17%.
Screening Cc1c(-c2ccccc2)nc(N)c(C#N)c1-c1ccco1 returned TSHR agonist 1%, Tau filament bind 24%, ERK AVP inh -12%, HEK293 cAMP ctrl 15% and CRE-bla Fsk 10µM*.
Screening CC(C)=CCC(C)(C)C1OCCN1C(=O)Nc1ccccc1 (stereo not given) returned TSHR agonist 10µM*, Tau filament bind -24%, ERK AVP inh 16%, HEK293 cAMP ctrl 24% and CRE-bla Fsk -7%.
Screening Cc1nc2ccccc2c2oc(C(=O)NC3CC3)cc12 returned TSHR agonist 2%, Tau filament bind 4%, ERK AVP inh inconclusive, HEK293 cAMP ctrl 5% and CRE-bla Fsk 7.9µM*.
CCn1c2ccccc2c2nnc(SCC(=O)NC(CC(C)C)C(=O)OC)nc21 (stereo not given) was read as TSHR agonist 14%, Tau filament bind -12%, ERK AVP inh -8%, HEK293 cAMP ctrl 0% and CRE-bla Fsk 7.9µM*.
`CC(=O)c1ccc(OC2C(O)COC2/C=C/c2ccc(Cl)cc2)cc1` (stereo not given) gave TSHR agonist -7%[11.4 µM], ERK AVP inh 7%[11.5 µM] and HEK293 cAMP ctrl 1%[11.4 µM].
CCOC(=O)c1c(NC(=O)Cc2cccs2)sc(C(=O)N2CCCCC2)c1C was read as TSHR agonist inconclusive, Tau filament bind 31%, ERK AVP inh inconclusive, HEK293 cAMP ctrl inconclusive and CRE-bla Fsk 2µM*.
Screening CN(C)c1ccc(-c2nn3c(-c4ccccc4Cl)nnc3s2)cc1 returned TSHR agonist inconclusive, Tau filament bind 28%, ERK AVP inh -13%, HEK293 cAMP ctrl inconclusive and CRE-bla Fsk 2.5µM*.
For CCCCCCCCC1CO1 (stereo not given) the results were TSHR agonist 4%, Tau filament bind 7%, ERK AVP inh 2%, HEK293 cAMP ctrl 16% and CRE-bla Fsk -5%.
`CCOC(=O)C1=C(C)NC(C)=C(C(=O)OC)[C@H]1c1cccc([N+](=O)[O-])c1` gave Tau filament bind inconclusive, ERK AVP inh -14%, HEK293 cAMP ctrl -15% and CRE-bla Fsk 24%.
`CCOC(=O)c1cc2occc2n1CC(=O)NC1CCCCC1C` (stereo not given) gave TSHR agonist inconclusive, Tau filament bind -17%, ERK AVP inh -14%, HEK293 cAMP ctrl 13µM* and CRE-bla Fsk 1%.
OC[C@@H]1O[C@@H](n2cnc3c(Nc4ccccc4)ncnc32)[C@@H](O)[C@H]1O was read as TSHR agonist inconclusive, Tau filament bind 5%, ERK AVP inh inconclusive, HEK293 cAMP ctrl inconclusive and CRE-bla Fsk 2%.
`COc1ccc(N2CCC(CNS(=O)(=O)c3cccc(C(F)(F)F)c3)C2)cc1` (stereo not given) gave TSHR agonist -13%, Tau filament bind 1.3µM*, ERK AVP inh 27%, HEK293 cAMP ctrl 0% and CRE-bla Fsk 1%.
`COc1ccc(-n2c(=O)cnc3cnc(Oc4ccccc4)nc32)cc1` gave TSHR agonist inconclusive, Tau filament bind 3%, ERK AVP inh -17%, HEK293 cAMP ctrl inconclusive and CRE-bla Fsk -12%.
Screening N#CCCn1c(=O)c(CCc2ccccc2)nc2cnc(N3CCOCC3)nc21 returned TSHR agonist 10%, Tau filament bind 82%, ERK AVP inh inconclusive, HEK293 cAMP ctrl 15% and CRE-bla Fsk 3.2µM*.
CSc1nsc(SCC(=O)N2CCCc3ccccc32)n1 was read as TSHR agonist inconclusive, Tau filament bind 2%, ERK AVP inh 51%, HEK293 cAMP ctrl inconclusive and CRE-bla Fsk inconclusive.
c1ccc(N2CCN(c3ncnc4c3oc3ccccc34)CC2)cc1 was read as TSHR agonist inconclusive, Tau filament bind 119%, ERK AVP inh 32µM*, HEK293 cAMP ctrl 20µM* and CRE-bla Fsk inconclusive.
CC(=C/C=C/C(C)=C/C=C/C=C(C)/C=C/C=C(C)/C=C/C(=O)O)/C=C/C(=O)O was read as TSHR agonist inconclusive, Tau filament bind 25µM*, ERK AVP inh 1%, HEK293 cAMP ctrl inconclusive and CRE-bla Fsk 7%.
For Cc1ccc2oc(=O)n(CCOc3ccccc3Cl)c2c1 the results were TSHR agonist inconclusive, Tau filament bind 121%, ERK AVP inh 21%, HEK293 cAMP ctrl inconclusive and CRE-bla Fsk 12%.
Screening CCOC(=O)c1cnc2ccccc2c1NCCO returned TSHR agonist -3%, Tau filament bind 6%, ERK AVP inh -13%, HEK293 cAMP ctrl 1% and CRE-bla Fsk inconclusive.
`CCOc1ccc(C2=Nn3c(nnc3-c3ccc(OC)cc3)SC2)cc1` gave TSHR agonist inconclusive, Tau filament bind 242%, ERK AVP inh inconclusive, HEK293 cAMP ctrl inconclusive and CRE-bla Fsk 13µM*.
`Cc1cnc(CNc2nc(-c3ccc(N(C)C)cc3)nc3ccccc23)cn1` gave TSHR agonist inconclusive, Tau filament bind inactive, ERK AVP inh 16%, HEK293 cAMP ctrl -58% and CRE-bla Fsk inconclusive.
For CCCCC(c1nnnn1CC1CCCO1)N1CCN(c2cccc(C)c2C)CC1 (stereo not given) the results were TSHR agonist inconclusive, Tau filament bind -6%, ERK AVP inh -14%, HEK293 cAMP ctrl inconclusive and CRE-bla Fsk -18%.
`COc1cc2c(cc1OC)-c1cc(NC3CC3)nc(=O)n1CC2` gave TSHR agonist 28%, Tau filament bind -4%, ERK AVP inh inconclusive, HEK293 cAMP ctrl -9% and CRE-bla Fsk 10µM*.
CCN(CC)CCCCn1c(-c2ccccc2)nc2c(NC3CCCCC3)nc(C)nc21 was read as TSHR agonist inconclusive, Tau filament bind 93%, ERK AVP inh 11%, HEK293 cAMP ctrl inconclusive and CRE-bla Fsk 1%.
